Data as given in PubChem BioAssay (NCI).
Compounds without any hit were thinned out: in the full panel of roughly 83,000, 20% have a hit.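 Treatment: one concentration, 48 hours, 96-well format. Scoring: percent growth, with anything below 10 considered active.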 A number with no mark means an inactive call. The source made the active and inactive calls.

What was measured:
Experiment in all cases: NCI-60 one-dose screen, 48 h (100 = growth as untreated, 0 = no growth, -100 = all killed)
Conditions in all cases: 10 µM unless noted
T-47D breast = system: T-47D breast
BT-549 breast = system: BT-549 breast
MDA-MB-435 melanoma = system: MDA-MB-435 melanoma
SW-620 colon = system: SW-620 colon
MCF7 breast = system: MCF7 breast
HCT-116 colon = system: HCT-116 colon
HCC-2998 colon = system: HCC-2998 colon
KM12 colon = system: KM12 colon

Row | Compound | growth (T-47D breast) | growth (BT-549 breast) | growth (MDA-MB-435 melanoma) | growth (SW-620 colon) | growth (MCF7 breast) | growth (HCT-116 colon) | growth (HCC-2998 colon) | growth (KM12 colon)
1 | CCN(CC)CCCC(C)Nc1c2ccc(Cl)cc2nc2ccc(O)cc12 (stereo not drawn) | 49.7% | 64.8% | 27% | 24.5% | 6.22% (active) | 14.8% | 25.4% | 30.4%
2 | COc1cc(C2CC(=O)Nc3c2c(C)nn3-c2nc3ccccc3[nH]2)c(OC)c(OC)c1OC (stereo not drawn) | 40.8% | 52.7% | -36.4% (active) | 26.7% | 25.4% | 23.5% | 95.2% | 35.1%
3 | CCSC1=NC2C(N(CC)C(=O)N2CC)N1/N=C/C=C/c1ccccc1[N+](=O)[O-] (stereo not drawn) | 63.3% | 10.1% | -37.4% (active) | 16.7% | 12.3% | 4.16% (active) | 11% | 10.1%
4 | O=C(N/N=C/c1ccncc1)c1ccc(C(F)(F)F)nc1Nc1cccc(C(F)(F)F)c1 | 25.6% | 23.8% | 36.4% | 14.8% | -14.5% (active) | 11.1% | -40.3% (active) | 20.9%
5 | Fc1ccc(CNc2c3ccccc3nc3ccccc23)cc1F | 47.9% | 68.2% | 49.2% | 23.7% | 12.9% | 8.18% (active) | 2.15% (active) | 53.3%
6 | COc1cccc(-c2nc3sccn3c2-c2ccnc(NCCNS(=O)(=O)c3cccc(Cl)c3)c2)c1 | 1.84% (active) | 18.3% | 59.7% | 66.5% | 43.2% | 40% | 64.2% | 42.8%
7 | C=C1C(=O)O[C@H]2[C@H]1CC/C(COC(=O)C(=O)c1c[nH]c3ccc(OC)cc13)=C\CC[C@@]1(C)O[C@@H]21 | -54.5% (active) | -63.7% (active) | -85.3% (active) | -61.4% (active) | -30.1% (active) | -97.3% (active) | -81.9% (active) | -71.2% (active)
8 | C[n+]1cc2c3c(ccc2c2ccc4cc5c(cc4c21)OCO5)OCO3 | -78.2% (active) | -91.7% (active) | -85.8% (active) | -67.3% (active) | -72.5% (active) | -89.2% (active) | -82.1% (active) | -78.5% (active)
9 | COc1ccc(-c2ccc3c(c2)sc2nc(-c4ccc(F)cc4)cn23)cc1 | 55.1% | 105% | 74.3% | 98.8% | 33.3% | 42.3% | 29.3% | 64.8%
10 | CCc1ccccc1-n1c(-c2ccc(Cl)cc2)cc(-c2ccc(Cl)cc2)c(C#N)c1=O | 78.6% | 93.7% | 82.8% | 88.9% | 61.7% | 69.8% | 101% | 82.9%
11 | Cc1ccccc1NC(=O)N/C(N)=N/c1nc(-c2cccc([N+](=O)[O-])c2)cs1 | 35.7% | 51% | -19.7% (active) | 31.1% | 22.4% | 20.6% | 39.6% | 31.2%
12 | O=C(Nc1cccc(Oc2nnc(Cl)c3ccccc23)c1)Nc1ccc(Cl)c(C(F)(F)F)c1 | -24.6% (active) | -37.2% (active) | -78.4% (active) | -62.9% (active) | -35.6% (active) | -71.6% (active) | -86.5% (active) | -60.1% (active)
13 | CCOC(=O)c1c2ncccc2n2c(=O)n(-c3ccccc3C)nnc12 | 89.9% | 104% | 116% | 117% | 77.5% | 92.6% | 106% | 119%
14 | CC(C)(C)C(CCc1ccc(Cl)cc1)N1CCN(C2CCCCC2)CC1 (stereo not drawn) | 23.2% | 50% | 39.2% | 35% | 31.6% | 17.5% | 27% | 36.8%
15 | O=Cc1c[nH]c2ccc(-c3csc4ccccc34)cc12 | 70.7% | 38.5% | -17.5% (active) | 15.6% | 40.2% | 21.2% | 13.4% | 2.08% (active)
16 | CN(C)CCNc1nc2ccccc2c2c1c1c(n2Cc2ccccc2)-c2ccccc2C1=O | -41.2% (active) | -86.8% (active) | -65.1% (active) | -92.8% (active) | -93.2% (active) | -78.2% (active) | -91.3% (active) | -74.6% (active)

Row | Compound | growth (T-47D breast) | growth (BT-549 breast) | growth (MDA-MB-435 melanoma) | growth (SW-620 colon) | growth (MCF7 breast) | growth (HCT-116 colon) | growth (HCC-2998 colon) | growth (KM12 colon)
17 | N#Cc1c(-c2cccc(Cl)c2)cc(-c2cccc(Cl)c2)[nH]c1=O | 79.2% | 52.4% | 0.951% (active) | 50.2% | 53.8% | 67.1% | 82.6% | 56.1%
18 | COc1ccc(-c2nc(SCCC(C)C)nc(N/N=C\c3ccccc3O)c2C#N)cc1 | 83.9% | 100% | 87.8% | 72.1% | 79% | 71% | 104% | 91.4%
19 | O=c1[nH]nc(-c2ccccc2)c2c(-c3ccccc3)onc12 | 20.1% | 22.8% | 16.7% | 22.2% | 25.6% | 35.7% | 35.1% | 29.8%
20 | Cc1c(Cl)cc(-n2c(=O)c3ccccc3c3ccccc3c2=O)cc1Cl | 93.9% | 89.8% | 104% | 109% | 98% | 101% | 95.5% | 111%
21 | COc1ccc(-c2nc(SCC(=O)Nc3nc(-c4ccccc4)cs3)[nH]c(=O)c2C#N)cc1 | 84.3% | 92.4% | 101% | 97.4% | 96.4% | 86% | 87.5% | 108%
22 | Cn1cc(-c2csc(-c3ccccc3)n2)c2cccnc21 | -45.4% [100 µM] (active) | -39.4% [100 µM] (active) | -45.2% [100 µM] (active) | -34.1% [100 µM] (active) | -44.7% [100 µM] (active) | -76.9% [100 µM] (active) | -79.3% [100 µM] (active) | -68.6% [100 µM] (active)
23 | COc1ccc(N2CCN(c3nc(-c4cc(OC)c(OC)c(OC)c4)nc4ccccc34)CC2)cc1 | 45.4% | 39.9% | 67.1% | 85.6% | 83.3% | 70% | 95.1% | 70%
24 | Clc1cccc(Cl)c1/C=C/c1cc(/C=C/c2c(Cl)cccc2Cl)[nH]n1 | 57% | 30.7% | -50% (active) | 18.2% | 20.9% | 15.5% | 35.1% | 24.9%
25 | Cc1ccc(/C=C/c2c(C(=O)/C=C/c3ccc(Cl)cc3)c(C)nc3ccccc23)cc1 | 1.89% (active) | -10.4% (active) | -47.5% (active) | -33.1% (active) | 12.8% | -59.6% (active) | -82.1% (active) | -24.9% (active)
26 | C#Cc1cccc(NC(=O)c2ccc(NC(=O)CCl)cc2)c1 | 19.1% [8.25 µM] | -44.8% [8.25 µM] (active) | -4.26% [8.25 µM] (active) | -75.5% [8.25 µM] (active) | 4.22% [8.25 µM] (active) | -30.3% [8.25 µM] (active) | 92.8% [8.25 µM] | 37.9% [8.25 µM]
27 | NCCCNc1nc2ccccc2c2c(=O)c3cccc(Cl)c3sc12 | 35.3% | 76.6% | -43.3% (active) | -79.4% (active) | -86.6% (active) | -92% (active) | -94.1% (active) | -72.6% (active)
28 | O=C(/C=C/c1c(Cl)nc2sccn12)c1nccs1 | 87.5% | 109% | 91.9% | 77.8% | 76.2% | 81.1% | 102% | 89.7%
29 | COc1cccc(-c2nn(-c3ccccc3)cc2-c2ccnc(NCCCNC(=O)c3ccccc3)c2)c1 | 4.22% (active) | 14% | 5.43% (active) | 39.7% | 33.4% | 36% | 52.3% | 33.6%
30 | COC(=O)[C@]12CC[C@@H](C)[C@H](C)[C@@H]1C1=CC[C@@H]3[C@@]4(C)C(C=O)=C[C@@](C)(COC(C)=O)C4=CC[C@@]3(C)[C@]1(C)CC2 | -5.34% (active) | -16% (active) | -0.255% (active) | -43.8% (active) | 5.08% (active) | -67.5% (active) | -14.6% (active) | 2.7% (active)
31 | O=[N+]([O-])c1ccc(OCCO)cc1 | 101% | 109% | 105% | 101% | 94.3% | 103% | 113% | 106%
